# Laboratory results published in paper PMC7862700, “An all-to-all approach to the identification of sequence-specific readers for epigenetic DNA modifications on cytosine”.
# Experiments:
# Experiment in all cases: DAPPL (digital affinity profiling via proximity ligation, sequencing); 10 mM Tris-HCl pH 7.5, 50 mM NaCl, 1 mM DTT, 4% glycerol, room temperature, 30 min; GST-TFs on glutathione beads, 16-mer random dsDNA library, 0.1% formaldehyde crosslink after washing; high values mean tight binding
# FEV = molecular target: T1, FEV (Homo sapiens, UniProt Q99581 1-238); conditions: protein: recombinant; tags: N-terminal GST; dsDNA, one strand shown
# T1 sequence: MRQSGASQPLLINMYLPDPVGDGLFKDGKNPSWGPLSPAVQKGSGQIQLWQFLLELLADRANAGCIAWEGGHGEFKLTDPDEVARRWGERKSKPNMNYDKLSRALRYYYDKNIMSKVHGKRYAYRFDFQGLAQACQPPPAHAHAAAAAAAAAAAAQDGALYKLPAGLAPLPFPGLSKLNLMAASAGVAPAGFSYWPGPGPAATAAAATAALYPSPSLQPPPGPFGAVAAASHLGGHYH
# How it was run: (§1)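 A tag-only sample was pooled with DNA-barcoded human transcription factors that had been expressed in yeast as GST fusions and captured on glutathione beads. The pools were incubated for 30 min at room temperature with 200 nmole of a random double-stranded 16-mer DNA library in Tris/NaCl/DTT/glycerol buffer, then washed, crosslinked with 0.1% formaldehyde, proximity-ligated (BsaI/T4 ligase, 1 h, 37 °C), PCR-amplified and sequenced on an Illumina NextSeq500. Binding signal is each hexamer's read frequency for a factor divided by its frequency for the tag-only sample.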
# ETV5 = ETV5 (Homo sapiens, UniProt P41161 1-510); conditions: protein: recombinant; tags: N-terminal GST; dsDNA, one strand shown
# How it was run: as §1
# HSF1 = HSF1 (Homo sapiens, UniProt Q00613 1-529); conditions: protein: recombinant; tags: N-terminal GST; chain copies: 3; dsDNA, one strand shown
# How it was run: as §1
# SPIC = molecular target: T2, SPIC (Homo sapiens, UniProt Q8N5J4 1-248); conditions: protein: recombinant; tags: N-terminal GST; dsDNA, one strand shown
# T2 sequence: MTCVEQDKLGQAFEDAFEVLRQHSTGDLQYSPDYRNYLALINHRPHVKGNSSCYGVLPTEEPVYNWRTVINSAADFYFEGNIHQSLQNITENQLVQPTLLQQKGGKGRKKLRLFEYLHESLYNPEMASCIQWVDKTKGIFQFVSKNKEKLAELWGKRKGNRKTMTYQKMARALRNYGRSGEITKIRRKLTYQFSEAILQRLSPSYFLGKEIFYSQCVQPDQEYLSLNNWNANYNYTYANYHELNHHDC
# How it was run: as §1
# ELF4 = ELF4 (Homo sapiens, UniProt Q99607 1-663); conditions: protein: recombinant; tags: N-terminal GST; dsDNA, one strand shown
# How it was run: as §1
# ELK4 = molecular target: T3, ELK4 (Homo sapiens, UniProt P28324-2 1-405); conditions: protein: recombinant; tags: N-terminal GST; dsDNA, one strand shown
# T3 sequence: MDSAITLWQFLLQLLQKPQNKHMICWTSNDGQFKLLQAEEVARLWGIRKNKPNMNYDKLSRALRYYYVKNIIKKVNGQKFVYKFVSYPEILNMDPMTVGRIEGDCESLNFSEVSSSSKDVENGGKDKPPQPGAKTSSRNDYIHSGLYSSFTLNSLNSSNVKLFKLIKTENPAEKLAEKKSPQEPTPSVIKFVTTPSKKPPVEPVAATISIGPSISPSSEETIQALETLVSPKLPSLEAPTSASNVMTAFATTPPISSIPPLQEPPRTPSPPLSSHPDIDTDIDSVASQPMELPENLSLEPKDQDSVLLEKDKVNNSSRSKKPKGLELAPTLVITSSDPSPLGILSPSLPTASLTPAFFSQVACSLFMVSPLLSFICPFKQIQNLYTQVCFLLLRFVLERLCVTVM
# How it was run: as §1
# ETV2 = molecular target: T4, ETV2 (Homo sapiens, UniProt O00321 1-342); conditions: protein: recombinant; tags: N-terminal GST; dsDNA, one strand shown
# T4 sequence: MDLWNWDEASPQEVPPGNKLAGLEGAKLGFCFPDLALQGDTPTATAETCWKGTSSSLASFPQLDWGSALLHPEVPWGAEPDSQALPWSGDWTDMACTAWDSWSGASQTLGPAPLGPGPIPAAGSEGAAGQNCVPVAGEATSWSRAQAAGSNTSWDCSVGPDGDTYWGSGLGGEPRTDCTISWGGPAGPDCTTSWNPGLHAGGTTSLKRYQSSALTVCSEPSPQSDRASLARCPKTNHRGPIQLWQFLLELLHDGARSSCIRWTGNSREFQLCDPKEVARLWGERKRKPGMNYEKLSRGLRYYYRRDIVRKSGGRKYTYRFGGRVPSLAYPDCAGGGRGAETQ
# How it was run: as §1
# ELF3 = molecular target: T5, ELF3 (Homo sapiens, UniProt P78545 1-371); conditions: protein: recombinant; tags: N-terminal GST; dsDNA, one strand shown
# T5 sequence: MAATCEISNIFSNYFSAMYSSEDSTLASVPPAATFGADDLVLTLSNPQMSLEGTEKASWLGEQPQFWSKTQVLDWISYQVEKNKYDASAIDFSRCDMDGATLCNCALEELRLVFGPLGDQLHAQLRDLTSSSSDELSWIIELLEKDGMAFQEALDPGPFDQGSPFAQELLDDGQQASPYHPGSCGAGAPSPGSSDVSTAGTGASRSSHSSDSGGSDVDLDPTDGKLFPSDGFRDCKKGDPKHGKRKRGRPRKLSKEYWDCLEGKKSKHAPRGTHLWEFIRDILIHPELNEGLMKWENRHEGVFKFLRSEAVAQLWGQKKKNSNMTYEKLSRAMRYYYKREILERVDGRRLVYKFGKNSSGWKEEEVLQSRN
# How it was run: as §1
# CRX = CRX (Homo sapiens, UniProt O43186 1-299); conditions: protein: recombinant; tags: N-terminal GST; dsDNA, one strand shown
# How it was run: as §1
# ETV1 = ETV1 (Homo sapiens, UniProt P50549 1-477); conditions: protein: recombinant; tags: N-terminal GST; dsDNA, one strand shown
# How it was run: as §1
# ERF = molecular target: T6, ERF (Homo sapiens, UniProt P50548 1-548); conditions: protein: recombinant; tags: N-terminal GST; dsDNA, one strand shown
# T6 sequence: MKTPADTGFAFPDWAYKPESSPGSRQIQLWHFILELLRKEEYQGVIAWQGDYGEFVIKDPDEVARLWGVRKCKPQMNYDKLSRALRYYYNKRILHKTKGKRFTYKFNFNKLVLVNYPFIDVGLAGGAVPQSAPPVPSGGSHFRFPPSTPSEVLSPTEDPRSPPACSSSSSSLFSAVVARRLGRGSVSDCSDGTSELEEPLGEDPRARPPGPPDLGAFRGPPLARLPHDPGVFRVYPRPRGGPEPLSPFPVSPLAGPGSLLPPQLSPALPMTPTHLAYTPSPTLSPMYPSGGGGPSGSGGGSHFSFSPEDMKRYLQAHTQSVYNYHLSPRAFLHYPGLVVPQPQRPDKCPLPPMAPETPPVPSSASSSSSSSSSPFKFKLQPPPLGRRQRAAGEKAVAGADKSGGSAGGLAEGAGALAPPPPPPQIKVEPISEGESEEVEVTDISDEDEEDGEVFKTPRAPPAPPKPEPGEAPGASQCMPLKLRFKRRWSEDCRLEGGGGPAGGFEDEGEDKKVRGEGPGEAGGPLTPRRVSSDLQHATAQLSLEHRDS
# How it was run: as §1
# ETV3L = molecular target: T7, ETV3L (Homo sapiens, UniProt Q6ZN32 1-361); conditions: protein: recombinant; tags: N-terminal GST; dsDNA, one strand shown
# T7 sequence: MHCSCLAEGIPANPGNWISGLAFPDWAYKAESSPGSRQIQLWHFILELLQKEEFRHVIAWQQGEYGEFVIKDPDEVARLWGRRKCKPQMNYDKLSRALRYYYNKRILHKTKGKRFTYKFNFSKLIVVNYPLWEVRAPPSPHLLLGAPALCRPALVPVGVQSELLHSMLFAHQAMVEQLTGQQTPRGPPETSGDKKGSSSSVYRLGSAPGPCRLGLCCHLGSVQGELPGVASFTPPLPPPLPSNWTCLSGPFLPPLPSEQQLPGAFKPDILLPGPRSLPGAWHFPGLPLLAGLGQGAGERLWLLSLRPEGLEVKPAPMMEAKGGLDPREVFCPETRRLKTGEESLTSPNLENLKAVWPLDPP
# How it was run: as §1
# ETS2 = molecular target: T8, ETS2 (Homo sapiens, UniProt P15036 1-469); conditions: protein: recombinant; tags: N-terminal GST; dsDNA, one strand shown
# T8 sequence: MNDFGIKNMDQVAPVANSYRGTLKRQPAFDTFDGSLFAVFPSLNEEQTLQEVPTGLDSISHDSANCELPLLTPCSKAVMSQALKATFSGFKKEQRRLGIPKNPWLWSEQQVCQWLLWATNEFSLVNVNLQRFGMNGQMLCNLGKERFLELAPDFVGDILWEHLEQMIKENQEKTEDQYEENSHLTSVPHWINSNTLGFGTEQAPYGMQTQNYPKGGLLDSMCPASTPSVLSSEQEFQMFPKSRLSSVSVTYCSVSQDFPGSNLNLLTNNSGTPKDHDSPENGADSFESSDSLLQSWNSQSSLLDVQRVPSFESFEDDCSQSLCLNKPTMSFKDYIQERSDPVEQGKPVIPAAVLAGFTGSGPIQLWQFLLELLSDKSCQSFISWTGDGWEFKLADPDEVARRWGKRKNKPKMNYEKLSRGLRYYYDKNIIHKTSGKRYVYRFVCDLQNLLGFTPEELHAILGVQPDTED
# How it was run: as §1
# SPDEF = molecular target: T9, SPDEF (Homo sapiens, UniProt O95238 1-335); conditions: protein: recombinant; tags: N-terminal GST; dsDNA, one strand shown
# T9 sequence: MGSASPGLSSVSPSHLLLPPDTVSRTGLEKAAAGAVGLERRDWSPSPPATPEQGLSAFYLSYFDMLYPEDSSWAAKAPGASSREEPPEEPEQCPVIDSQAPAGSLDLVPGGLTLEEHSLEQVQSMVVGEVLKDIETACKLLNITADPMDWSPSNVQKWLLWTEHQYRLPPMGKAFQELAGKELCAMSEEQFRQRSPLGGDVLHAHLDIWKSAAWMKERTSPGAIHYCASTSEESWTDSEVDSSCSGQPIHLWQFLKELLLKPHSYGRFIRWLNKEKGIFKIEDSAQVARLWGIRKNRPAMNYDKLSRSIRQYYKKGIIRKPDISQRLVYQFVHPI
# How it was run: as §1
# ETV7 = molecular target: T10, ETV7 (Homo sapiens, UniProt Q9Y603 1-341); conditions: protein: recombinant; tags: N-terminal GST; dsDNA, one strand shown
# T10 sequence: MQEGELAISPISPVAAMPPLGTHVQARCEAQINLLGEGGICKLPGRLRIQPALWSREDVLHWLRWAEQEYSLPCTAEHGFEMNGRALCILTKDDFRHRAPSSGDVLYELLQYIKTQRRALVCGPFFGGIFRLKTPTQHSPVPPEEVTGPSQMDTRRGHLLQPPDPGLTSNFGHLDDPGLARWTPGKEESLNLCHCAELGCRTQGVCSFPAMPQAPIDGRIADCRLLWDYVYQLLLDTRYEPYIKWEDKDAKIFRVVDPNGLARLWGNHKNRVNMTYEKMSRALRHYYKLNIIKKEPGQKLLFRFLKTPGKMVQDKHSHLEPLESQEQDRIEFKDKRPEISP
# How it was run: as §1
# ELF5 = molecular target: T11, ELF5 (Homo sapiens, UniProt Q9UKW6-2 1-255); conditions: protein: recombinant; tags: N-terminal GST; dsDNA, one strand shown
# T11 sequence: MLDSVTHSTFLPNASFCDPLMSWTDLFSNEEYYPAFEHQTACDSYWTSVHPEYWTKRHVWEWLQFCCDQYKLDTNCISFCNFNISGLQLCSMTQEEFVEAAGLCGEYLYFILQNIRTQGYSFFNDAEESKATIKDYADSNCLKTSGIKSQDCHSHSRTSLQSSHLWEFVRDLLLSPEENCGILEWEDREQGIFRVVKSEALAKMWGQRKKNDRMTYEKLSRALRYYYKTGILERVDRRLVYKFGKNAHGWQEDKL
# How it was run: as §1
# ETV3 = molecular target: T12, ETV3 (Homo sapiens, UniProt P41162-2 1-143); conditions: protein: recombinant; tags: N-terminal GST; dsDNA, one strand shown
# T12 sequence: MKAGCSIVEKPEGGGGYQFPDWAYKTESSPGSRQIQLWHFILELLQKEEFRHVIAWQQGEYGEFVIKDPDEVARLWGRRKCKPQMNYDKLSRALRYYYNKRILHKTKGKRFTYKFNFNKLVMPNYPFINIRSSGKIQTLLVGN
# How it was run: as §1
# ETV6 = ETV6 (Homo sapiens, UniProt P41212 1-452); conditions: protein: recombinant; tags: N-terminal GST; dsDNA, one strand shown
# How it was run: as §1
# Sequence of ETV1 (P50549 whole entry): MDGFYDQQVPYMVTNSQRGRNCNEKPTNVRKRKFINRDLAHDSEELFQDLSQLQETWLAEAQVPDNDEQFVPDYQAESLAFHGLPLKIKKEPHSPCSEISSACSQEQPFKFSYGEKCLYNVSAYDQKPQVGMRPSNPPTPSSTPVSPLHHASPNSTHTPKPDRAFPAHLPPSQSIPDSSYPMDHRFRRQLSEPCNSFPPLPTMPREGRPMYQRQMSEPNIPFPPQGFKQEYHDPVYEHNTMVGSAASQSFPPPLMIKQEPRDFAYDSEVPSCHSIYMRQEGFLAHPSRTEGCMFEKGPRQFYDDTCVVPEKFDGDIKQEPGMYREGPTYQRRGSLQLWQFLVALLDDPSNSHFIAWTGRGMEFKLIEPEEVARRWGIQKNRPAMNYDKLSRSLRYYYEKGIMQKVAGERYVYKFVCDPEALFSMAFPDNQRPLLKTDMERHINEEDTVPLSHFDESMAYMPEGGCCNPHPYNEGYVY
# Sequence of ETV6 (P41212 whole entry): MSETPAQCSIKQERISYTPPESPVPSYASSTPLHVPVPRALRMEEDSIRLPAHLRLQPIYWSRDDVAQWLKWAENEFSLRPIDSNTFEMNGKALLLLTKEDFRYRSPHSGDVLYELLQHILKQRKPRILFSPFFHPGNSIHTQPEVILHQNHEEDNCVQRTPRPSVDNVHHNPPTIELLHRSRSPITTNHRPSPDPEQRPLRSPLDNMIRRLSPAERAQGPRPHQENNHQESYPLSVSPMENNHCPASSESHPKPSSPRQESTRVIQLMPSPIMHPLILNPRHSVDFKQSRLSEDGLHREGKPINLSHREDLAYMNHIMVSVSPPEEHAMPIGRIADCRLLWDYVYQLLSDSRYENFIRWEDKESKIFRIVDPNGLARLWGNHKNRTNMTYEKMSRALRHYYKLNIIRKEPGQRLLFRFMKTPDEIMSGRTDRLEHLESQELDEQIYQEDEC
# Sequence of ETV5 (P41161 whole entry): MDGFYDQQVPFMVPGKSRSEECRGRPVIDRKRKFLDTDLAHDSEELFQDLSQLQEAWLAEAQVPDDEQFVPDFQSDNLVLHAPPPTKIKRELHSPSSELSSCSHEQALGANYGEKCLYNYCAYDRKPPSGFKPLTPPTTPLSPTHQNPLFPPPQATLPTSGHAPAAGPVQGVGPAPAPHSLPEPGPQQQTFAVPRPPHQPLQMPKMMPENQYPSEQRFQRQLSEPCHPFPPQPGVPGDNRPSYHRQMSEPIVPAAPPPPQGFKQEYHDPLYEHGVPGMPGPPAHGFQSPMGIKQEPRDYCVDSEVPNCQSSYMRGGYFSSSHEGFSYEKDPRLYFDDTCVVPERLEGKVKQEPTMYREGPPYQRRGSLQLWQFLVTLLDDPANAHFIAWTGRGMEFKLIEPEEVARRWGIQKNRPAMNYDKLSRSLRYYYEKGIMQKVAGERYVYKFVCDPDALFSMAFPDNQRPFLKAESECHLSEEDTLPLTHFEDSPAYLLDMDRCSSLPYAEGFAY
# Sequence of HSF1 (Q00613 whole entry): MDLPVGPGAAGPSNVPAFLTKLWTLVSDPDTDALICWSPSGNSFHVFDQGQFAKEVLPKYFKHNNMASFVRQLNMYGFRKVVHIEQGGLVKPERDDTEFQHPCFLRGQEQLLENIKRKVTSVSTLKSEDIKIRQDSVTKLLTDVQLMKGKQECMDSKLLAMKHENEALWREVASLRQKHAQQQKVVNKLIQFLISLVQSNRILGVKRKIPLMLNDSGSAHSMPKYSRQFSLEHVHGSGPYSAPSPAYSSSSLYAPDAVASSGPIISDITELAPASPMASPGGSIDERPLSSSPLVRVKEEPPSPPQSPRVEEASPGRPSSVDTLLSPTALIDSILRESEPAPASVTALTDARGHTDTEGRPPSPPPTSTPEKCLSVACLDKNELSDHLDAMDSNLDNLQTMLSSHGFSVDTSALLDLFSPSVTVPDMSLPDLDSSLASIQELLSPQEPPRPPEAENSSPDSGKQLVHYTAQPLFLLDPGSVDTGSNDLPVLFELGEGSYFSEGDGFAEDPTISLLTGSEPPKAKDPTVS
# Sequence of CRX (O43186 whole entry): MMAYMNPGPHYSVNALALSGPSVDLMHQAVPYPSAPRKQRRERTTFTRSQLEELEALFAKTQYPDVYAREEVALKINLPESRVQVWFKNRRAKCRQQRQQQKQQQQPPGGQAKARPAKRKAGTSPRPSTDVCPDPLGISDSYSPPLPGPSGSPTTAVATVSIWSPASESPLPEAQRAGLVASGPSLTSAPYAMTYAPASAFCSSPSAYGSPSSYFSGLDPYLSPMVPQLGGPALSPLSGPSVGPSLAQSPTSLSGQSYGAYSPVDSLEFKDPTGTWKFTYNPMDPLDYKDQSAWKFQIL
# Sequence of ELF4 (Q99607 whole entry): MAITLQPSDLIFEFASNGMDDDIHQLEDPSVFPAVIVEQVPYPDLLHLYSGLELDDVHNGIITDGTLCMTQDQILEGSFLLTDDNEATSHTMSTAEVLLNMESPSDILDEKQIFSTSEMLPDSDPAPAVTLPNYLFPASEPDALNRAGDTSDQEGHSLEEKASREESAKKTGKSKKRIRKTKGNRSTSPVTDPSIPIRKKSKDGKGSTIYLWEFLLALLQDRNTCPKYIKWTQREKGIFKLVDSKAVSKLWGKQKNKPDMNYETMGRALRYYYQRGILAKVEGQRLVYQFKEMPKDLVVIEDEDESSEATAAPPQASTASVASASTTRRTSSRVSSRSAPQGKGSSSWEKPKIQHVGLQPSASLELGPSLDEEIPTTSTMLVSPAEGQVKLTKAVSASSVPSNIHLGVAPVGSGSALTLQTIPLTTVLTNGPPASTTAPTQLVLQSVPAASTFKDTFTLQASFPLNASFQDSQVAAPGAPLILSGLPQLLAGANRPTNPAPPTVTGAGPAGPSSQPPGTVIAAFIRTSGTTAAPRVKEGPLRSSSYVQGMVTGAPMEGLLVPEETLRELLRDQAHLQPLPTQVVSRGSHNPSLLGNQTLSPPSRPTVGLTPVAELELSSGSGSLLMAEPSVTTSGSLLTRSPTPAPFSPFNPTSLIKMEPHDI
sequence,measurement,setting,value
ATTCCC,binding signal,FEV,"1.42 fold enrichment (6-mer frequency, TF over GST control)"
same,binding signal,ETV5,"1.44 fold enrichment (6-mer frequency, TF over GST control)"
same,binding signal,HSF1,"1.61 fold enrichment (6-mer frequency, TF over GST control)"
same,binding signal,SPIC,"1.41 fold enrichment (6-mer frequency, TF over GST control)"
same,binding signal,ELF4,"1.47 fold enrichment (6-mer frequency, TF over GST control)"
same,binding signal,ELK4,"1.24 fold enrichment (6-mer frequency, TF over GST control)"
same,binding signal,ETV2,"1.42 fold enrichment (6-mer frequency, TF over GST control)"
same,binding signal,ELF3,"1.35 fold enrichment (6-mer frequency, TF over GST control)"
same,binding signal,CRX,"1.57 fold enrichment (6-mer frequency, TF over GST control)"
same,binding signal,ETV1,"1.4 fold enrichment (6-mer frequency, TF over GST control)"
same,binding signal,ERF,"1.28 fold enrichment (6-mer frequency, TF over GST control)"
same,binding signal,ETV3L,"1.53 fold enrichment (6-mer frequency, TF over GST control)"
same,binding signal,ETS2,"1.25 fold enrichment (6-mer frequency, TF over GST control)"
same,binding signal,SPDEF,"1.37 fold enrichment (6-mer frequency, TF over GST control)"
same,binding signal,ETV7,"1.29 fold enrichment (6-mer frequency, TF over GST control)"
same,binding signal,ELF5,"1.5 fold enrichment (6-mer frequency, TF over GST control)"
same,binding signal,ETV3,"1.51 fold enrichment (6-mer frequency, TF over GST control)"
same,binding signal,ETV6,"1.38 fold enrichment (6-mer frequency, TF over GST control)"
